From the supplement of paper PMC6089552
Among all 3,200 compounds or so, about 300 (9.4%) showed activity. Many of the other results were omitted from the sample, so actives are more common in it than they were.

Test system: A673/TR/shEF
Assay: cell viability (LOESS-normalised, relative to median of negative controls) (log2 ratio); higher = more viable cells (less compound effect), active = hit call of the paper (over 3 MAD below the median)
Details: treatment time: 72 h
Summary of the method: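 Viability of A673/TR/shEF Ewing sarcoma cells was determined by CellTiter-Glo luminescence. The cells, at 1,500 per well in 384-well plates, were grown with or without doxycycline from 24 h before compound addition to switch on EWS-FLI1 shRNA knockdown, then exposed for three days to library compounds at two or more concentrations or to DMSO controls. Signals were LOESS-corrected plate by plate, normalised to the negative-control median and log2-transformed.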

[1] = 0.25 µM, library screen: screen1, EWS-FLI1 expression: high (no doxycycline)
[2] = 0.25 µM, library screen: screen1, EWS-FLI1 expression: low (doxycycline-induced shRNA knockdown)
[3] = 2.5 µM, library screen: screen1, EWS-FLI1 expression: high (no doxycycline)
[4] = 2.5 µM, library screen: screen1, EWS-FLI1 expression: low (doxycycline-induced shRNA knockdown)
[5] = 0.025 µM, library screen: screen1, EWS-FLI1 expression: high (no doxycycline)
[6] = 0.025 µM, library screen: screen1, EWS-FLI1 expression: low (doxycycline-induced shRNA knockdown)
[7] = 25 µM, library screen: screen1, EWS-FLI1 expression: high (no doxycycline)
[8] = 25 µM, library screen: screen1, EWS-FLI1 expression: low (doxycycline-induced shRNA knockdown)
[9] = 0.25 µM, library screen: screen2, EWS-FLI1 expression: high (no doxycycline)
[10] = 0.25 µM, library screen: screen2, EWS-FLI1 expression: low (doxycycline-induced shRNA knockdown)
[11] = 2.5 µM, library screen: screen2, EWS-FLI1 expression: high (no doxycycline)
[12] = 2.5 µM, library screen: screen2, EWS-FLI1 expression: low (doxycycline-induced shRNA knockdown)

Measured: cell viability (log2)

COC(=O)[C@@H]1OC(=O)C2OC23[C@@]1(C)CCC1[C@]2(C)C(C[C@@H](O)[C@]13C)C(C)(C)[C@H](OC(C)=O)C[C@@H]2OC(C)=O (some centres not stated)
inactive: [1] 0.0653 | [2] 0.123 | [3] 0.0967 | [4] 0.0969

COCCN1C(=O)C(=Cc2c(Cl)cccc2Cl)SC1=S
inactive: [1] 0.153 | [2] 0.208 | [3] 0.122 | [4] 0.19

COc1c(C=O)c(O)cc2c1C(=O)c1ccccc1C2=O
inactive: [5] 0.0865 | [6] 0.0031 | [1] 0.118 | [2] -0.13 | [3] 0.0699 | [4] -0.209 | [7] 0.0121 | [8] -0.781

COc1cc(C)c2c(=O)c3c(O)cc(O)cc3oc2c1
inactive: [1] -0.0797 | [2] 0.0363 | [3] 0.0175 | [4] 0.108

CC(C)c1c(O)ccc2c1CCC1[C@@](C)(C=O)CCC[C@]21C (some centres not stated)
inactive: [1] 0.0641 | [2] 0.0754 | [3] 0.163 | [4] 0.289

CC1=C(C(=O)Nc2ccccc2Cl)C(c2ccc(O)cc2)NC(=S)N1 (configuration not stated)
inactive: [1] 0.145 | [2] -0.0151 | [3] 0.191 | [4] -0.0985

CCN(CC)c1ccc(C2C(C(=O)OC)=C(C)NC(C)=C2C(=O)OC)cc1
inactive: [1] 0.121 | [2] 0.087 | [3] 0.202 | [4] 0.078

CC[C@H](CC[C@@H](C)[C@H]1CC[C@H]2[C@@H]3CC=C4C[C@@H](OC(C)=O)CC[C@]4(C)[C@H]3CC[C@]12C)C(C)C
inactive: [1] 0.121 | [2] 0.139 | [3] 0.109 | [4] 0.182

CCCCCCCCCCCCC(=O)N1CCCCC1CNC(=O)C(N)CCCCN (configuration not stated)
inactive: [9] 0.125 | [10] 0.1 | [11] 0.117 | [12] 0.072

COc1ccc(CN2CCN(Cc3ccc(C)cc3)CC2)c(OC)c1OC
inactive: [1] 0.0669 | [2] 0.0696 | [3] 0.138 | [4] 0.00566

C=CCc1ccc(OC(=O)c2ccccc2)c(OC)c1
inactive: [1] 0.102 | [2] -0.0537 | [3] 0.111 | [4] 0.0334

C=CCc1ccc(O)c(OC)c1
inactive: [1] 0.0882 | [2] 0.124 | [3] 0.127 | [4] 0.12

N/C(=N\S(=O)(=O)Cc1ccccc1)Nc1nc2ccccc2o1
inactive: [1] 0.0883 | [2] 0.00923 | [3] 0.149 | [4] 0.031

COc1ccc2c(c1)CCC1=CC(=O)CCC12C (configuration not stated)
inactive: [1] 0.119 | [2] 0.144 | [3] 0.0987 | [4] 0.126

OC[C@@H](O)[C@@H](O[C@@H]1O[C@H](CO)[C@@H](O)[C@H](O)[C@H]1O)[C@H](O)[C@@H](O)CO
inactive: [1] 0.117 | [2] 0.055 | [3] 0.143 | [4] 0.0198

NC(N)=NCCN1CCCCCCC1
inactive: [1] 0.086 | [2] 0.0896 | [3] 0.182 | [4] 0.105

[O-]n1ccccc1=S.[O-]n1ccccc1=S.[Zn+2]
active: [3] -0.205
inactive: [1] 0.17 | [2] 0.0708 | [4] 0.0604

O=C([O-])[O-].[Ca+2]
inactive: [9] 0.129 | [10] 0.105 | [11] 0.151 | [12] 0.0778

COc1ccc(CN2CCN(Cc3ccc(OC)c(OC)c3OC)CC2)cc1OC
inactive: [1] 0.061 | [2] 0.00924 | [3] 0.123 | [4] 0.0982

CC(C)N1C(=O)C(=C2C(=O)N(C)c3ccccc32)SC1=S
inactive: [1] 0.0638 | [2] 0.00946 | [3] 0.0618 | [4] 0.138

C[C@H]1C(=O)CC[C@@H]2[C@]1(C)CC[C@H]1[C@@]2(C)CC[C@@]2(C)[C@@H]3CC(C)(C)CC[C@]3(C)CC[C@]12C
inactive: [1] 0.031 | [2] 0.0462 | [3] 0.0143 | [4] 0.0816

O=c1c(O)c(-c2cc(O)c(O)c(O)c2)oc2cc(O)cc(O)c12
inactive: [1] 0.0195 | [2] 0.156 | [9] 0.118 | [10] 0.093 | [3] 0.0517 | [4] 0.0582 | [11] 0.111 | [12] 0.0599

COc1cc(O)c2c(=O)c(O)c(-c3ccc(O)c(O)c3)oc2c1
inactive: [1] -0.00867 | [2] 0.0259 | [3] 0.0453 | [4] 0.0969

O=c1c(O)c(-c2ccc(O)c(O)c2)oc2cc(O)cc(O)c12
active: [7] -1.43
inactive: [5] 0.22 | [6] 0.00571 | [1] 0.112 | [2] 0.018 | [9] 0.12 | [10] 0.0619 | [3] 0.108 | [4] 0.0969 | [11] 0.176 | [12] 0.00939 | [8] 0.0272

N#Cc1c2c(c(Nc3ccc(O)cc3)n3c1nc1ccccc13)CCC2
inactive: [1] 0.0182 | [2] 0.0391 | [3] 0.0659 | [4] 0.0482

CCOC(=O)c1c(C)cc(O)cc1O
inactive: [1] 0.0788 | [2] 0.0693 | [3] 0.0357 | [4] 0.0819

CC1=C(C(=O)OC2CCCC2)C(c2coc3ccccc3c2=O)C2=C(CC(C)(C)CC2=O)N1 (configuration not stated)
inactive: [1] 0.0783 | [2] 0.0738 | [3] 0.145 | [4] 0.0146

C#CCN(C)CCCOc1ccc(Cl)cc1Cl
inactive: [9] 0.27 | [10] 0.097 | [11] 0.132 | [12] 0.147

CN(C)CCN(Cc1ccccc1)c1ccccn1
inactive: [1] 0.0764 | [2] 0.111 | [3] 0.247 | [4] 0.229

C#CCN(C)Cc1ccccc1
active: [11] -1.76 | [12] -2.08
inactive: [1] 0.0858 | [2] 0.0954 | [9] 0.078 | [10] -0.0346 | [3] 0.175 | [4] 0.102

COc1ccc(CN2CCN(Cc3ccc(OC)c(OC)c3OC)CC2)cc1Br
inactive: [1] 0.104 | [2] 0.0582 | [3] 0.0165 | [4] 0.0422

Cc1ccc(OCC(=O)N2CCC(C)CC2)c(C)c1
inactive: [1] 0.0605 | [2] 0.118 | [3] 0.14 | [4] 0.114

COc1ccc2c(c1)CCC1=CC(=O)CC[C@@]12C
inactive: [1] 0.0515 | [2] 0.00881 | [3] 0.19 | [4] 0.155

CC1C2C(CC3C4CC[C@@H]5CC(=O)CC[C@]5(C)C4CC[C@@]32C)OC12CC[C@@H](C)CO2 (some centres not stated)
inactive: [1] 0.0621 | [2] 0.0593 | [3] 0.124 | [4] 0.0882

COCCN1C(=O)/C(=C\c2ccc(-c3ccc(Br)cc3)o2)SC1=S
inactive: [1] 0.0753 | [2] 0.00476 | [3] 0.101 | [4] 0.0615

CN(Cc1cnc2nc(N)nc(N)c2n1)c1ccc(C(=O)N[C@H](CCC(=O)O)C(=O)O)cc1
inactive: [9] 0.209 | [10] 0.115 | [11] 0.0762 | [12] 0.165

Nc1nc(N)c2nc(CNc3ccc(C(=O)N[C@@H](CCC(=O)O)C(=O)O)cc3)cnc2n1
inactive: [9] 0.137 | [10] 0.126 | [3] 0.122 | [4] 0.141 | [11] 0.123 | [12] 0.134
active: [1] -1.62 | [2] -0.186

CCCCCN(CCCCC)C(=O)C(CCC(=O)O)NC(=O)c1ccc(Cl)c(Cl)c1 (configuration not stated)
inactive: [9] 0.131 | [10] 0.0648 | [11] 0.114 | [12] 0.0564

CN(Cc1cnc2nc(N)nc(N)c2n1)c1ccc(C(=O)N[C@@H](CCC(=O)O)C(=O)O)cc1
inactive: 0.025 µM, library screen: screen2, EWS-FLI1 expression: high (no doxycycline) 0.0134 | 0.025 µM, library screen: screen2, EWS-FLI1 expression: low (doxycycline-induced shRNA knockdown) 0.0597 | 0.103 µM, library screen: screen3, EWS-FLI1 expression: high (no doxycycline) -0.0597 | 0.103 µM, library screen: screen3, EWS-FLI1 expression: low (doxycycline-induced shRNA knockdown) 0.0506 | [10] 0.0894 | 0.308 µM, library screen: screen3, EWS-FLI1 expression: low (doxycycline-induced shRNA knockdown) 0.0568 | 0.926 µM, library screen: screen3, EWS-FLI1 expression: low (doxycycline-induced shRNA knockdown) 0.0108 | [12] 0.0271 | 2.8 µM, library screen: screen3, EWS-FLI1 expression: low (doxycycline-induced shRNA knockdown) 0.0377 | 8.3 µM, library screen: screen3, EWS-FLI1 expression: low (doxycycline-induced shRNA knockdown) 0.0521 | 25 µM, library screen: screen2, EWS-FLI1 expression: low (doxycycline-induced shRNA knockdown) 0.0873 | 25 µM, library screen: screen3, EWS-FLI1 expression: low (doxycycline-induced shRNA knockdown) 0.0291
active: [9] -0.406 | 0.308 µM, library screen: screen3, EWS-FLI1 expression: high (no doxycycline) -0.512 | 0.926 µM, library screen: screen3, EWS-FLI1 expression: high (no doxycycline) -0.53 | [11] -0.754 | 2.8 µM, library screen: screen3, EWS-FLI1 expression: high (no doxycycline) -0.711 | 8.3 µM, library screen: screen3, EWS-FLI1 expression: high (no doxycycline) -0.751 | 25 µM, library screen: screen2, EWS-FLI1 expression: high (no doxycycline) -0.743 | 25 µM, library screen: screen3, EWS-FLI1 expression: high (no doxycycline) -0.797

O=C(O)CCC(NC(=O)c1ccccc1C(=O)O)C(=O)O (configuration not stated)
inactive: [9] 0.0764 | [10] 0.0149 | [11] 0.157 | [12] 0.0718

Nc1nc(=O)c2nc(CNc3ccc(C(=O)N[C@@H](CCC(=O)O)C(=O)O)cc3)cnc2[nH]1
inactive: [1] 0.0181 | [2] 0.031 | [3] 0.0902 | [4] 0.0775

CC(=O)O[C@H]1CC2(C)[C@@H](C[C@@H](O)[C@H]3[C@@]4(C)CC[C@@H](O)[C@@H](C)[C@@H]4CC[C@@]32C)/C1=C(/CCC=C(C)C)C(=O)O (some centres not stated)
inactive: [9] 0.0714 | [10] 0.0604 | [11] 0.159 | [12] 0.0152

CC1CCC2(CO)CCC3(C)C(=CCC4C5(C)CCC(O)C(C)(C)C5CCC43C)C2C1C (configuration not stated)
inactive: [1] 0.00774 | [2] -0.0265 | [3] 0.0749 | [4] 0.092
